Assay results: publication PMC4552634, “A New Set of Chemical Starting Points with Plasmodium falciparum Transmission-Blocking Potential for Antimalarial Drug Discovery” (PLoS ONE, 2015)
The campaign covered roughly 13,000 compounds. About 3,200 (25%) showed an effect of 50% or more. Some of the results follow.

Tested on: P. falciparum stage V gametocytes
Set-up: BacTiter-Glo ATP luminescence viability of purified stage V gametocytes in 384-well plates, per cent inhibition versus DMSO
Settings: 48 h, 5 µM; inhibitor

Row | SMILES | % Inhibition
1 | CO/C(=C\C=C\c1cc2cc(Cl)c(Cl)cc2[nH]1)C(=O)NCCCN(C)CCN(C)c1ccccc1 [TCMDC-139497] | -12.25%
2 | Cc1cccc2nc(-c3ccc(-c4ccc(NC(=O)Nc5cccc(C#N)c5)cc4)s3)[nH]c12 [TCMDC-133189] | 17.89%
3 | NC(=O)c1ccc(NCC(=O)Nc2cccc(-c3cccc(-c4nc5ccc(F)cc5[nH]4)c3)c2)cc1 [TCMDC-132163] | 90.29%
4 | COc1ccc2c(c1)CCCC2C(C)NCC(O)c1cccc(C(F)(F)F)c1 (stereo not drawn) [TCMDC-131535] | -11.59%
5 | COCCNCc1ncsc1-c1ccc2c(Nc3ccc(Oc4ccccc4)cc3)ccnc2c1 [TCMDC-138440] | 7.654%
6 | NC(=O)C1CCN(Cc2ccc(-c3ccc(-c4nc5cc(F)ccc5[nH]4)cc3)cc2)CC1.O=C(O)C(F)(F)F [TCMDC-132693] | 4.411%
7 | Cc1[nH]cnc1Cc1ccc2c(c1O)c1ccccc1n2C [TCMDC-131955] | -82.46%
8 | COCCn1ccc2c3c(N)nc(N)nc3ccc21 [TCMDC-137263] | 12.7%
9 | Cc1cc(CNCCCCCCCNCc2cccc([N+](=O)[O-])c2)ccc1O [TCMDC-140416] | 12.73%
10 | O=C(Nc1ccc(-c2ccc(-c3nc4ccccc4[nH]3)s2)cc1)Nc1ccc(F)c(F)c1F [TCMDC-133236] | -3.503%
11 | CCOc1cc(C(=O)Nc2ccc3nc(N4CCCCC4)cc(C)c3c2)cc(OCC)c1OCC [TCMDC-125449] | -1.386%
12 | Cc1nc(N)nc(N)c1CCCOc1ccccc1Cl [TCMDC-137929] | 3.372%
13 | O=C(/C=C/c1ccc(C(F)(F)F)cc1)NCCCCCN1CCN(C(=O)Nc2ccc(Cl)cc2)CC1 [TCMDC-136095] | -21.7%
14 | O=C(Nc1ccc(Cl)c(Cl)c1)C1CCC(=O)N1[C@@H](Cc1ccccc1)C(=O)NCCc1ccc(Cl)cc1 (some centres unmarked) [TCMDC-141411] | 6.201%
15 | COc1ccc2nccc([C@@H](O)CN3CCC(NCc4cnc5c(c4)NC(=O)CS5)CC3)c2c1 [TCMDC-141230] | 6.568%
16 | C=C[C@]1(C)C[C@@H](OC(=O)c2cncn(COC)c2=O)[C@]2(C)[C@H](C)CC[C@]3(CCC(=O)[C@H]32)[C@@H](C)[C@@H]1O [TCMDC-141314] | 6.014%
17 | N#Cc1ccc(C(=O)Nc2cccc(-c3ccc(CN4CCCC4)cc3)c2)cc1 [TCMDC-132639] | 23.71%
18 | COc1ccc2ccccc2c1CCCCN1CCN(CC(c2ccc(F)cc2)N2CCC(N3CCCC3)CC2)CC1 (stereo not drawn) [TCMDC-135866] | 9.799%
19 | CN(C)CCCn1c(N)c(-c2nc3ccccc3[nH]2)c2nc(C#N)c(C#N)nc21 [TCMDC-123729] | 113.1%
20 | CC(C)(CNC(=O)[C@H]1CCCCN1)c1nc(-c2ccc(Cl)c(O)c2)c(-c2ccncc2)[nH]1 [TCMDC-141070] | -44.74%
21 | CC[C@H]1CN2CC[C@H]1C[C@H]2[C@H](O)c1cc(/C=C/c2ccccc2)nc2ccc(OC)cc12 [TCMDC-141329] | 62.86%
22 | Cc1cc(N2CCCC2)nc(Nc2ccc(NC(=O)c3ccco3)cc2)n1 [TCMDC-124965] | -16.57%
23 | COc1ccc(C=CC(=O)NC2CCC(CN3CCC(c4c[nH]c5ccccc45)CC3)CC2)cc1OC (stereo not drawn) [TCMDC-139932] | 100.6%

Row | SMILES | % Inhibition
24 | O=C(Nc1cccc(-c2cccc(-c3nc4ccc(C(F)(F)F)cc4[nH]3)c2)c1)Nc1ccc(F)c(F)c1F [TCMDC-133229] | 80.27%
25 | Nc1ncc(OC2CCCCC2)c(N)n1 [TCMDC-137916] | 86.08%
26 | COc1cccc(CN2CCN(C(c3ccccc3)c3ccccc3)CC2)c1O [TCMDC-125556] | -14.13%
27 | COc1ccc(CCN2CCC(CN(C)Cc3cnn(-c4ccccc4)c3)CC2)cc1 [TCMDC-124632] | -8.037%
28 | COc1ccc2nc(-c3ccc(C(=O)NCCCN4CCN(c5cc(Cl)ccc5OC)CC4)cc3OC)[nH]c2c1 [TCMDC-140025] | -24.14%
29 | CCNC[C@H]1CCCN1CCOc1ccc(-n2cnc3cc(-c4ccc(Cl)cc4)sc3c2=O)cc1OC [TCMDC-134841] | 68.56%
30 | COc1ccc(CCN(Cc2cccs2)C(=O)c2cc3sccc3n2C)cc1OC [TCMDC-123572] | 18.98%
31 | Cc1sc2ccc(Cl)cc2c1S(=O)(=O)Nc1ccc2nccc(N3CC(C)NC(C)C3)c2c1 (centres unmarked) [TCMDC-139550] | 20.27%
32 | N#Cc1ccc2c(c1)CCN(CCC1CCC(NC(=O)/C=C/c3nc4ccccc4s3)CC1)CC2 (centres unmarked) [TCMDC-139686] | -32.82%
33 | CCCCN=C(N)Nc1ccc(OCCCOc2ccc(NC(N)=NCCCC)cc2)cc1 [TCMDC-137616] | 55.77%
34 | CC=Cc1cc(Cc2cnc(N)nc2N)cc(CCC)c1OC [TCMDC-137634] | -1.983%
35 | O=C(c1ccc(Cl)cc1)N1CCCC(C(=O)N(Cc2nnc(-c3ccccc3Cl)o2)C2CC2)C1 (centres unmarked) [TCMDC-125331] | -2.423%
36 | CC(C)c1ccc(NC(=O)c2ccc(C(=O)NC3CCN(CC4CCCCC4)C3)cc2)cc1 (stereo not drawn) [TCMDC-136743] | -27.55%
37 | O=C(NCc1ccc(C(=O)NCc2cccc3ccccc23)cc1)c1ccc(O)c(-c2ccc(Cl)c(Cl)c2)c1 [TCMDC-140878] | 23.84%
38 | O=C(/C=C/c1ccc(Cl)c(Cl)c1)NC1CCC(CN2CCC(c3c[nH]c4ccncc34)CC2)CC1 (centres unmarked) [TCMDC-140109] | 103.5%
39 | O=C1COc2ccc(S(=O)(=O)N3CCC[C@@H]3CCN3CCC(c4c[nH]c5cnccc45)CC3)cc2N1 [TCMDC-141172] | 41.57%
40 | O=C1COC2(CN1CC1CCN(Cc3ccc(O)c(Cl)c3)C1)c1ccccc1-c1ccccc12 (centres unmarked) [TCMDC-136343] | -1.738%
41 | CC(Cc1ccc(COc2ccc(CC(CO)NCCc3cccc(Cl)c3)cc2)cc1)NCCc1cccc(Cl)c1 (centres unmarked) [TCMDC-139844] | 116.5%
42 | Cc1nc(C)c(CC(=O)Nc2cccc(-c3cccc(-c4nc5ccc(C(F)(F)F)cc5[nH]4)c3)c2)s1 [TCMDC-136995] | 4.513%
43 | N#Cc1cc(C(=O)c2cc(Cl)ccc2O)cn(-c2cccc(C(F)(F)F)c2)c1=O [TCMDC-124543] | 16.34%
44 | N#Cc1ccc(CN2CCCN(Cc3cccc(NC(=O)c4ccc(Cl)c(Cl)c4)c3)CC2)cc1 [TCMDC-141823] | -56.24%
45 | CC(C)(C)c1cc(NC(=O)c2ccc(Cl)c([N+](=O)[O-])c2)cc(C(C)(C)C)c1 [TCMDC-125604] | 2.881%
46 | FC(F)c1nc2ccccc2n1-c1nc(N2CCOCC2)nc(N2CCOCC2)n1 [TCMDC-137004] | 98.45%

Row | SMILES | % Inhibition
47 | CN(C)c1ccc(CN2CCC(NC(=O)c3ccc(-c4ccc(N(C)C)cc4)s3)CC2)cc1 [TCMDC-134331] | 56.81%
48 | CC(C)CN1C(=O)c2ccccc2C(C(=O)Nc2cccc(C#N)c2)C1c1cccs1 (centres unmarked) [TCMDC-124758] | 44.13%
49 | O=C(/C=C/c1ccc(Cl)c(Cl)c1)NC1CCC(N2CCC(c3c[nH]c4ccccc34)CC2)CC1 (centres unmarked) [TCMDC-139778] | -27.83%
50 | CS(=O)(=O)c1ccc2nc(-c3cc(-c4cccc(F)c4)cnc3N)[nH]c2c1 [TCMDC-133134] | 32.71%
51 | O=C(Cn1c(=O)cnc2ccccc21)Nc1cccc(C(=O)Nc2cccc(C(F)(F)F)c2)c1 [TCMDC-125468] | 18.7%
52 | CCN1CCC(N(Cc2ccc(-c3ccc(C(F)(F)F)cc3)cc2)C(=O)Cn2nc(C)c(=O)cc2SCc2ccc(F)cc2)CC1 [TCMDC-141284] | 72.73%
53 | CC(Oc1ccc(C(=O)c2ccc(F)cc2)cc1)C(=O)N1CCc2ccccc21 (centres unmarked) [TCMDC-123555] | 10.82%
54 | COc1cc(C=CC(=O)NC2CCC(CN3CCC(c4c[nH]c5ccccc45)CC3)CC2)cc(OC)c1 (stereo not drawn) [TCMDC-139947] | 16.96%
55 | Cc1ccc(F)c(C(=O)Nc2cccc(-c3nn4ccccc4c3-c3ccnc(Nc4cccc(F)c4)n3)c2)c1F [TCMDC-135846] | -36.31%
56 | CCOc1ccc2nc(C)cc(NN=Cc3ccc(Cl)cc3)c2c1 [TCMDC-142091] | 100.1%
57 | CCCCOc1c(CNCCCCCCNCc2ccc3ccccc3c2OCCCC)ccc2ccccc12 [TCMDC-137975] | 107.4%
58 | COc1ccc(NC(=O)Nc2ccc(-c3ccc(-c4nc5cccc(C)c5[nH]4)s3)cc2)cc1 [TCMDC-133243] | -2.294%
59 | N#Cc1ccc2[nH]cc(CN3CCC4(CC3)CN(CCNCc3ccccc3)C(=O)CO4)c2c1 [TCMDC-136734] | -19.1%
60 | CCN(CC)CCN(Cc1ccc(-c2ccc(C(F)(F)F)cc2)cc1)C(=O)Cn1c(CCc2cccc(F)c2F)nc(=O)c2ccccc21 [TCMDC-140922] | 60.98%
61 | CCOC(=O)c1ccc(NC(=O)N[C@@H](Cc2ccccc2)C(=O)NC2CCN(Cc3ccc(O)cc3)C2)cc1 (some centres unmarked) [TCMDC-140502] | -28.76%
62 | Fc1ccc(NC(=S)NCCc2ccccc2)cc1 [TCMDC-123847] | -9.114%
63 | COc1ccc2nc(NC3=NC(c4ccccn4)(c4ccccn4)C(=O)N3C)[nH]c2c1 [TCMDC-139288] | 10.34%
64 | COc1ccc(-c2nc(-c3ccc([N+](=O)[O-])cc3)no2)cc1OC [TCMDC-125731] | 16.37%
65 | Cn1cncc1-c1ccc2ncnc(Nc3ccc4c(cnn4Cc4ccccc4)c3)c2c1 [TCMDC-137781] | -8.163%
66 | CCNc1cc(C(=O)N[C@@H](Cc2ccccc2)[C@H](O)CNC(C)C)cc(N2CC(c3ccccc3)CCS2(=O)=O)c1 (some centres unmarked) [TCMDC-134660] | 43.25%
67 | CNCc1cccc(-c2ccc3ccnc(N)c3c2)c1 [TCMDC-136794] | 70.03%
68 | CC[C@H]1CN2CC[C@H]1C[C@H]2[C@H](O)c1ccnc2ccc(O)cc12 [TCMDC-131425] | 22.33%
